Drawing on PubChem BioAssay AID463173 (ICCB-Longwood Screening Facility, Harvard Medical School, 2010), this text covers survival for 89 compounds.

Values joined by “and” are separate entries in the source; they are usually repeats but may differ in a detail not shown here. Equal entries are not always repeated. Hit rate of the full screen: of about 52,000 compounds, about 4,300 (8.3%) were called active. Cut-off read from the data, not from the text of the source: active = survival mostly below about 52% (no sharp cut-off); inactive = mostly above about 56%. The sample as a whole holds a higher share of actives than the screen did. More than one record can exist for a structure, and the calls need not agree.

The assay concerns DeltatarO mutant. The assay is described as follows: growth inhibition of S. aureus wild type versus tarO mutant, primary screen, teichoic acid synthesis inhibitors, RN4220, OD600 (AID 463173). The note with it: OD600, 18 h, stronger effect = lower value, screened at 18.75 µg/mL (by protocol).
For the compound `COc1cccc(NC(=O)Cn2cc(C(=O)C3CCCCC3)c3ccccc32)c1`, the survival was 79% (inactive). For `COc1cccc(-c2ccc3c(N)c(C(=O)c4ccc(Cl)cc4)sc3n2)c1`, the survival was 30% (active).

As to `CC1CCN(c2nc3c(S(=O)(=O)c4cccc(Cl)c4)nnn3c3ccsc23)CC1`, the survival is 81% (inactive). The same measure for `C=CCNCc1cc2cc(OCC)ccc2[nH]c1=O`: 97% (inactive); for `C/C(=C\C(=O)c1cccnc1)Nc1ccccc1O`: 103% (inactive); for `Cc1ccccc1CN1C(=O)C(O)(c2c[nH]c3ccccc23)c2cc(Cl)ccc21` (centres undefined): -2% (active). Regarding `CCOC(=O)N1CCC(NC(=O)c2ccc3c(c2)N(Cc2ccc(F)cc2)C(=O)c2ccccc2S3=O)CC1` (centres undefined), the survival was 58% (inactive). The same measure for `O=C(Nc1cccc(-c2nc3ccccc3o2)c1)c1ccc(-c2ccc(Br)cc2)o1`: 39% (active).

As to `O=C(NC1CCCC1)C(c1ccccc1)N(Cc1ccc2c(c1)OCO2)C(=O)c1ccco1` (centres undefined), the survival is 73% (inactive). The same measure for `CCOC(=O)c1c(C)oc2ncnc(Nc3ccc(CC)cc3)c12`: 85% (inactive); for `COCc1cc(C)nc2sc3c(=O)n(-c4cc(C)ccc4C)nnc3c12`: 87% (inactive). The same measure for `COc1ccc(OC)c(NC(=O)CN2C(=O)CCc3cc(S(=O)(=O)N4CCCCC4)ccc32)c1`: 32% (active); for `COc1ccc(-c2cc(C(F)(F)F)n3nc(C(=O)Nc4cc(C(F)(F)F)ccc4Cl)cc3n2)cc1OC`: 152% (inactive). The same measure for `CCC(C)NC(=O)C1CCCN(S(=O)(=O)c2ccc(C)c(Cl)c2)C1` (centres undefined): 94% (inactive); for `COc1ccc(Cn2ccn(Cc3cccc(Cl)c3)c(=O)c2=O)cc1`: 112% (inactive).

In the case of `CC(=O)N1CCCc2cc(S(=O)(=O)NCc3ccccc3Cl)ccc21`, the survival was 112% (inactive).

For `COc1cccc(C(=O)N2CCCCC2CCN2CCCCC2)c1` (centres undefined), the survival was 83% (inactive). Consider `CC(=O)Nc1ccc(-c2nnc(SCC(=O)c3ccc([N+](=O)[O-])cc3)o2)cc1`, for which the survival was 66% (inactive).

For the compound `CC1CCN(c2nc3ccc(C(=O)NC(C)C)cc3s2)CC1`, the survival was 74% (inactive). The same measure for `O=C(O)c1ccc(-c2cccc(Cl)c2)o1`: 67% (inactive); for `COc1ccc(CC(=O)N(Cc2nc(-c3ccc(C)cc3)no2)C(C)C)cc1`: 31% (active). For the compound `CN1C(=O)CSC1=Nc1cccc(C(=O)O)c1`, the survival was 89% (inactive). In the case of `O=C(Nc1cccc(C(F)(F)F)c1)c1cccc(C(=O)Nc2cccc(C(F)(F)F)c2)c1`, the survival is 84% (inactive). As to `COC(=O)c1ccccc1NC(=O)Cn1nnc2sc(-c3ccccc3)cc2c1=O`, the survival was 52% (inactive).

On to `CCOc1ccc(C2c3c(-c4cc(C)ccc4O)n[nH]c3C(=O)N2Cc2cccnc2)cc1OCC` (centres undefined), for which the survival was 72% (inactive). Take `Cc1cc(C)nc(-n2nc(C)c3c2N(Cc2ccccc2F)C(=O)CC3c2ccc(Cl)cc2)n1` (centres undefined): the survival is 100% (inactive).

As to `O=C(Nc1cccc(F)c1)c1ccc2c(c1)N(Cc1ccccc1)C(=O)c1ccccc1S2(=O)=O`, the survival is 80% (inactive).

In the case of `Oc1ccc(NCc2ccccc2OCc2ccc(Cl)cc2)cc1`, the survival was 91% (inactive). As to `COC(=O)c1ccc(C(=O)OC)c(NC(=O)c2ccc(-c3ccccc3)s2)c1`, the survival is 126% (inactive).

For `COc1cc(C2c3c(oc4ccc(C)cc4c3=O)C(=O)N2Cc2ccccc2)ccc1O` (centres undefined), the survival was 113% (inactive). The same measure for `CCOC(=O)C(C)NC(=O)c1cc2c(=O)[nH]c3ccc(C)cc3c2s1` (centres undefined): 57% (inactive).

Turning to `Cc1noc(C)c1S(=O)(=O)Nc1ccc(C(=O)Nc2ccc(Br)cc2)cc1`, the survival is 36% (active). The same measure for `Cc1nccn1S(=O)(=O)c1ccc(Cl)cc1Cl`: 67% (inactive).

`Fc1ccc(-c2cc(C(F)(F)F)nc(NCc3ccccc3)n2)cc1`: the survival is 85% (inactive). As for `CC(CNC(=O)CCCn1c(=O)c2cccn2c2ccccc21)c1ccccc1` (centres undefined), the survival is 47% (inactive).

As for `Cc1csc2nc(COc3ccc(NC(=O)C(C)C)cc3)cc(=O)n12`, the survival is 98% (inactive). Take `CN(C(=O)CSc1nc2ccc(NC(=O)COc3ccc(Cl)cc3)cc2s1)c1ccccc1`: the survival was 72% (inactive).

In the case of `Cc1ccc2oc(-c3ccc(NC(=O)c4oc5ccc(Cl)cc5c4C)cc3)nc2c1`, the survival is 66% (inactive). The same measure for `COC(=O)c1sc(-c2ccccc2)cc1NC(=O)c1cccc(Cl)c1`: 34% (active). Consider `COc1ccc(CCC(=O)NCc2ccc3c(c2)CCN3C(=O)c2cccc(C)c2)cc1`, for which the survival was 76% (inactive). `CC1=C(c2ccc(C)cc2)S(=O)(=O)NC1=NCc1cccc(F)c1`: the survival was 92% (inactive).

For `O=C(CCc1nc(-c2ccccc2F)no1)Nc1cccc(C(F)(F)F)c1`, the survival was 81% (inactive). As to `O=C(CN1c2ccc(Br)cc2-c2ccccc2S1(=O)=O)N1CCCCC1`, the survival was 91% (inactive). The same measure for `CC(=O)Nc1ccc(NC(=O)c2nc(S(=O)(=O)Cc3ccc(F)cc3)ncc2Cl)cc1`: 32% (active); for `CCOc1ccc(NC(=O)c2c(NC(=O)Cc3ccccc3)sc3c2CCCC3)cc1`: 45% (active). The same measure for `Cc1nc(C)c(-c2ccc(SCC(=O)Nc3ccc(Cl)c(Cl)c3)nn2)s1`: 46% (active). `Cc1ccc(C)c(CN2CCCN(Cc3ccccc3C)S2(=O)=O)c1`: the survival is 87% (inactive). The same measure for `COc1ccc(CC(=O)Nc2nc3c(s2)CCCC3)cc1`: 95% (inactive); for `CC1CCC(NC(=O)c2ccc3c(c2)N(Cc2cccc(Cl)c2)C(=O)c2ccccc2S3=O)CC1` (centres undefined): 25% (active). With `COc1cccc2c1Oc1ncccc1N(C(=O)CCC(=O)NCc1ccc(OC(C)C)cc1)C2`, the survival was 83% (inactive). The same measure for `CC(C)Oc1ccc(C(=O)N2CC(=O)Nc3ccc(F)cc3C2c2ccc(F)cc2)cc1` (centres undefined): 53% (inactive); for `Cc1ccc(C(=O)Nc2nnc(S(=O)(=O)N(C)Cc3ccc(F)cc3)s2)cc1`: 60% (inactive).

On to `COc1ccc(-c2cc(C(=O)Oc3ccc(Br)cc3)c3ccccc3n2)cc1`, for which the survival is 48% (inactive). As for `CC1CCCN(c2nc(-c3ccccc3O)nc3ccccc23)C1` (centres undefined), the survival was -6% (active). The same measure for `Cc1scc(CN2CCN(c3ccc(F)cc3)CC2)c1C`: 64% (inactive); for `COc1ccc(C)cc1S(=O)(=O)Nc1cccc(-c2ccc(N3CCC(C)CC3)nn2)c1`: -2% (active). The same measure for `CCOc1ccc(C(=O)Nc2ccc3oc(-c4ccc5ccccc5c4)nc3c2)cc1`: 74% (inactive); for `Cc1ccc(-n2ncc(C(=O)NCCCN3CCN(C)CC3)c2C2CCN(C(=O)OC(C)(C)C)CC2)cc1`: 96% (inactive). The same measure for `O=C(O)c1ccc(Nc2nc3ccccc3c3nncn23)cc1`: 95% (inactive); for `COc1ccc2c(c1)Cc1sc(NC(=O)c3ccc(Cl)cc3)nc1-2`: 80% (inactive). With `CCC(Sc1nc2ncccc2o1)C(=O)Nc1ccc(OC)c(OC)c1` (centres undefined), the survival is 79% (inactive). The same measure for `CCN(CC)C(NC(=O)c1ccccc1)C(=O)c1ccccc1` (centres undefined): 85% (inactive); for `COc1ccc(-n2nnc(-c3nsc(NC(=O)c4ccc(C)c(C)c4)n3)c2C)cc1Cl`: 126% (inactive).

Consider `Cc1ccc2[nH]c3c(=O)n(CC(=O)NC(C)C)ncc3c2c1`, for which the survival was 6% (active).

For `COC(=O)c1ccc(C(=O)OC)c(NC(=O)c2c(-c3ccccc3)noc2C)c1`, the survival was 147% (inactive). The same measure for `CN1CCN(C(=O)c2ccc(N(C)S(C)(=O)=O)cc2)CC1`: 107% (inactive). With `CCN(CCCNC(=O)c1cc2c(=O)n(CC)c3ccccc3c2s1)c1cccc(C)c1`, the survival was 42% (active). `CCOC(=O)C(C)Sc1nc(-c2ccccc2)ccc1C#N` (centres undefined): the survival is 82% (inactive) and -1% (active).

For the compound `Cc1cc(C)c2oc(-c3cccc(NC(=O)c4ccc(Br)o4)c3)nc2c1`, the survival was 34% (active). Regarding `COc1ccc(-c2ccc(CCC(=O)O)n2CC(=O)Nc2cccc(C(F)(F)F)c2)cc1`, the survival was 54% (active). For `O=C(NCCCO)C(=O)NCC(c1ccc2c(c1)OCO2)N1CCOCC1` (centres undefined), the survival is 37% (active).

On to `O=C1CN(C(=O)COc2ccc(Cl)cc2)C(c2ccccc2)c2cc(Br)ccc2N1` (centres undefined), for which the survival is 60% (inactive).

Take `CC1CN(C(=O)N2CCC(C(=O)NCCC3=CCCCC3)CC2)c2cc(Cl)ccc2O1` (centres undefined): the survival was 65% (inactive). The same measure for `COc1cc(C2CC(=O)c3c([nH]c(C(=O)OC4CCCC4)c3C)C2)cc(OC)c1OC` (centres undefined): 51% (active); for `COc1ccc(-n2ccn(CC(=O)Nc3ccccc3C(F)(F)F)c(=O)c2=O)cc1OC`: 80% (inactive); for `COCCCNC(=O)N1[C@H](c2cccs2)[C@@H](C)C(=O)[C@@H](C)[C@@H]1c1cccs1`: 47% (inactive). The same measure for `CCOC(=O)c1cnc2ccc(OCC)cc2c1Nc1ccc(OCc2ccccc2Cl)cc1`: 9% (active).

In the case of `Cc1ccc(-c2ccc(=O)n(CC(=O)Nc3ccc(C)cc3Cl)n2)cc1`, the survival is 50% (inactive). Take `CCOCCc1nnc(NC(=O)C(=O)c2cc(C)n(-c3ccc(Cl)cc3)c2C)s1`: the survival is 60% (inactive). Take `COc1ccccc1N1CCN(c2cc(C)nc3nncn23)CC1`: the survival is 81% (inactive). The same measure for `Cc1ccc(Cl)cc1NC(=O)Cn1cc2c(n1)CCCCC2`: 68% (inactive); for `COc1ccc(S(=O)(=O)NCCc2sc(C)nc2C)cc1F`: 88% (inactive); for `Cc1ccc(C)c(CN2C(=O)C(O)(c3c[nH]c4ccccc34)c3ccccc32)c1` (centres undefined): 142% (inactive). The same measure for `Cc1ccc(-n2c(=O)c3c(c4cc(C)ccc4n3C)n(CC(=O)Nc3c(C)cccc3C)c2=O)cc1`: 123% (inactive). Turning to `Cc1ccc(NC(=O)CSc2nc3ccc(NC(=O)COc4ccc(C)cc4)cc3s2)cc1`, the survival is 83% (inactive). The same measure for `Cc1nc(CC(=O)Nc2ccc(C(N)=O)cc2)cs1`: 49% (inactive); for `Cc1ccc(NC(=O)c2cnn(-c3ccc(C)c(C)c3)c2C2CCN(C(=O)OC(C)(C)C)CC2)c(C)c1`: 109% (inactive); for `CCc1cnc2c(c1SC(C(C)=O)C(=O)N(C)C)c(=O)n(C)c(=O)n2C` (centres undefined): 95% (inactive). The same measure for `CCOc1ccc(NC(=O)Cn2cc(C(=O)c3ccco3)c3ccccc32)cc1`: 63% (inactive).
